# From PubChem
# Only some compounds are listed: those with a hit (about 11% of all), similar ones and a draw of the others.
# SW480 rerep: A quantitative high throughput screen for small molecules that induce DNA re-replication in SW480 colon adenocarcinoma cells; SW480 DNA re-replication, Hoechst DNA content imaging, 48 h; Potency, µM (series often up to 46.1 µM), for inactives: at the highest dose re-replication activation, hits mostly activators; 1.8% of 340,000 active; further: potency means the concentration at half of the fitted maximal effect; % of control where 0% means no effect; nearly all actives have a fitted effect of over 55% in size
#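 Image-based read-out: total Hoechst fluorescence of nuclei (405 nm excitation, 500-530 nm emission), with hits raising the fraction of high-intensity nuclei. SW480 colon cells incubated 48 hr with compounds at 37 C.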
# VP16 counter: VP16 counterscreen qHTS for inhibitors of ROR gamma transcriptional activity | Drosophila S2 Gal4-VP16 UAS-luciferase, luminescence, 20 h | Potency, µM (titrated, usually from 53.6 µM), for inactives: at the highest dose activity, negative = inhibition, actives largely listed as inhibitors | 3.5% of 310,000 active | AID 2546, 2010;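 further: Gal4-VP16 expression switched on by copper sulfate through the metallothionein promoter; potency means the concentration at half of the fitted maximal effect; on the % scale 0 is the no-effect control and ±100 the full control effect; nearly all actives have a fitted effect of over 50% in size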
# MCF10A rerep: A quantitative high throughput screen for small molecules that induce DNA re-replication in MCF 10a normal breast cells. MCF 10A DNA re-replication, Hoechst nuclear intensity, 48 h. Potency, µM (top dose mostly 46.1 µM), for the others: top-dose activity, positive = re-replication, usual class: activators. 2.9% of 350,000 active; further: potency means the concentration at half of the fitted maximal effect; % of control where 0% means no effect; nearly all actives have a fitted effect of over 50% in size
# RORgamma inh: qHTS for inhibitors of ROR gamma transcriptional activity. Drosophila S2 Gal4-RORgamma UAS-luciferase reporter, 20 h. AID 2551, 2010. 5.4% of 310,000 active. Potency, µM (doses to about 53.6 µM), for inactives: top-dose activity change, negative = inhibition, usual class: inhibitors; further: potency means the concentration at half of the fitted maximal effect; on the % scale 0 is the no-effect control and ±100 the full control effect; nearly all actives have a fitted effect of over 60% in size
# Target sequence (P51450 whole entry, looked up, the tested form may be a part): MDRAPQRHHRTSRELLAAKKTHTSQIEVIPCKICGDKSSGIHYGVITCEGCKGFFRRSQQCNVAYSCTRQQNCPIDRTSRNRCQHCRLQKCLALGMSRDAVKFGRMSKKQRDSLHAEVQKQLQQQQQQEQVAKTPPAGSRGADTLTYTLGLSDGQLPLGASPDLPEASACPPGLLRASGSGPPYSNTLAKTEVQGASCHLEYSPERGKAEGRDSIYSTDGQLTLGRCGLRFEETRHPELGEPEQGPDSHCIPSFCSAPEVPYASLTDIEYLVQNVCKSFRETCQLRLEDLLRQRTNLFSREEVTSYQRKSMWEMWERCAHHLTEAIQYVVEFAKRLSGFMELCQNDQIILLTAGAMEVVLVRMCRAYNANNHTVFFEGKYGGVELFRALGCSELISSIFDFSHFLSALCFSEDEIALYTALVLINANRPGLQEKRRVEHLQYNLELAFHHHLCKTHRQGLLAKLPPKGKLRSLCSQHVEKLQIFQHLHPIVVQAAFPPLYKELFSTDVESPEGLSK
#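 A Gal4/UAS one-hybrid system in insect cells: metallothionein-promoter Gal4–ROR gamma fusion plus Photinus luciferase reporter. Copper sulfate 700 uM final, 20 hr ambient incubation, luminescent detection after 10 min with reagent.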
# IL-1B inflam inh: qHTS for Inhibitors of Inflammasome Signaling: IL-1-beta AlphaLISA Primary Screen; THP-1 LPS/ATP IL-1B secretion, AlphaLISA, 16 h; active compounds read low; activity change, % at 57.5 µM; 4.7% of 360,000 active; AID 743279, 2014; in the data active means activity change below about -50%; inconclusive means mostly about -30% to -49%; further: on the % scale 0 is the no-effect control and ±100 the full control effect
#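 Secreted IL-1B measured by AlphaLISA bead assay after 16 h compound exposure of THP-1 cells; compounds (final up to 57.5 uM) added 1 h before LPS (250 ng/mL) and ATP (1.25 mM) stimulation; lower signal means less secretion.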
# Numbers without * were called inactive; ? = inconclusive; nt = no result shown; [ ] = another dose, or the depositor's remark. Unless noted, the call rests on the fitted dose curve; in most records, active means well fitted curve in the direction sought with a large enough effect; inconclusive means small, poorly fitted or top-dose-only effect, or another doubt; inactive means no such curve, though single readings can be large; an effect the other way counts as inactive or inconclusive.
SMILES,SW480 rerep,VP16 counter,MCF10A rerep,RORgamma inh,IL-1B inflam inh
CO[C@@H]1COC(=O)C/C=C\[C@H](C)[C@H](OC)COC(=O)[C@H]2CCCN2C(=O)C/C=C\[C@H]1C,nt,-9%[10 µM],nt,-16%[10 µM],nt
CC(C)NC(=O)N(C)C[C@H]1Oc2ccc(NC(=O)c3ccncc3)cc2C(=O)N([C@H](C)CO)C[C@@H]1C,-4%,nt,2%,nt,29
Cc1cc2c(c(/C=C/C(=O)c3ccccc3)c1)OC1(C=C2)Oc2ccccc2C(=O)N1C (stereo unspecified),3.7µM*,-11%,5.6µM*,-2%,-104*
COCCCNC(=S)N/N=C/c1ccc2ccccc2c1,4%,18µM*,-1%,4.5µM*,-15
COC(=O)c1cccc(NC(=O)c2onc3c2CCCC3)c1,-4%,?,12%,7.1µM*,19
CC1(C(=O)Nc2ccc(Cl)c(Cl)c2)CCN1C(=O)CCC1CCCC1 (stereo unspecified),nt,nt,nt,nt,4
Cc1ccc(-c2csc3nc(CN(C)Cc4ccccc4)[nH]c(=O)c23)cc1,?,6.3µM*,0%,1.3µM*,31
COc1cc(/C=C2\C(=N)N3N=C(S(C)(=O)=O)SC3=NC2=O)cc(OC)c1OCCOc1ccccc1C,-5%,-18%,-10%,1%,-8
Fc1ccc(Cn2cc(C(=S)N3CCOCC3)c3ccccc32)cc1,3%,?,-16%,8.9µM*,2
O=S1(=O)CCN(c2ccccc2CC(c2c[nH]c3ccccc23)c2c[nH]c3ccccc23)CC1,?,nt,?,nt,-11
COC(=O)C1=CN(Cc2ccc(OC)c(OC)c2)C=C(C(=O)OC)C1c1cccc(OC)c1OC,?,4%,?,9%,-7
CCCCCCCCCCCCCC(=O)N[C@@H](C)[C@H](O)c1ccccc1,nt,-3%,nt,2%,nt
N#Cc1cn(Cc2cccc(Cl)c2)c2ccccc12,6%,10%,?,-28%,-3
O=C(Nc1ccc(N2CCN(C(=O)c3ccco3)CC2)cc1)c1ccco1,-5%,-1%,0%,26%,-3
COC(=O)c1cc(NC(=O)c2cccc(C(F)(F)F)c2)c(=O)oc1C,1%,-12%,-2%,16%,?
O=C(CCN1CCCCC1)c1ccccc1,?,0%,?,7%,-4
O=C(N/N=C/C(Br)=C/c1ccccc1)C1CC1,?,?,?,?,-76*
COc1cc(Cl)c(CN2CCCC(CO)(Cc3ccccc3F)C2)cc1OC (stereo unspecified),?,-5%,?,-15%,?
CC(C)(CNC(=O)C1c2ccccc2-c2ccccc21)N1CCOCC1,-6%,4%,5%,-13%,-68*
CCN1c2ccccc2NC2N=C(OC)C(c3ccccc3)C21 (stereo unspecified),16µM*,-14%,?,-8%,43
CC(C)C[C@H]1CNC(=S)N1CC1CCN(CC2CCCC2)CC1,0.026µM*,nt,?,nt,14
CCCC1=NN2C(=N)/C(=C\c3cc(C)n(Cc4ccccc4)c3C)C(=O)N=C2S1,-4%,2%,23µM*,-7%,-1
CC(=O)C[C@@H](O)CC(=O)[C@@H]1OC(=O)[C@@H](C)C/C=C\Cc2ccccc21,?,nt,-4%,nt,21
COc1ccc(C(CNC(=S)NCc2ccccc2)N2CCCC2)cc1 (stereo unspecified),-1%,-8%,2%,?,-72*
N#C/C(=C\c1cccc(O)c1)C(=O)N1CCCCC1,?,-27%,18µM*,6%[1.91 µM],-73*
SMILES,SW480 rerep,VP16 counter,MCF10A rerep,RORgamma inh,IL-1B inflam inh
CCc1nc(N2CCC(C)CC2)c2oc3ccccc3c2n1,?,?,18µM*,11µM*,13
NC(=O)c1ccc(NC(=S)NCc2ccco2)cc1,-5%,9%,7%,11%,19
CCOC(=O)c1c(-c2ccc(OC)cc2)csc1NC(=O)CNCc1ccco1,-2%,5.6µM*,?,5µM*,-13
Cc1ccc(NS(=O)(=O)c2cc(C(=O)Nc3cccnc3)ccc2C)cc1,0%,-2%,2%,13%,0
COc1cc(OC)cc(-c2n[nH]c(=S)n2-c2ccc3c(c2)OCCO3)c1,8%,3%,?,0.35µM*,53
C[C@]12CCC(=O)C=C1CCC1C2C(=O)C[C@]2(C)C1CC[C@]2(O)C(=O)CO (stereo partly specified),-4%,-7%,-1%,-3%,nt
Cc1cc(O)c(-c2cc(O)c(C)cc2O)cc1O,18%,?,-3%,7.1µM*,-99*
COc1ccc2nc(NC(=O)Nc3ccccc3OC)sc2c1,2.9µM*,-1%,?,1%,-7
COc1ccc2c(c1)O[C@H](c1cccc(C(F)(F)F)c1)[C@@H](O)C2=O,nt,-5%[10 µM],nt,4%[10 µM],nt
O=C(NC(=S)NCCSc1ccccc1)c1cccnc1,-30%,?,23%,13µM*,16
Cc1ccc(NC(=O)CC2SC(=O)NC2=O)cc1 (stereo unspecified),-1%,4.5µM*,13%,5µM*,-4
O=C(Cc1ccccc1)NC(=S)Nc1cc(C(F)(F)F)ccc1Cl,14%,-21%,23%,1.6µM*,-7
CC1=CCC2CC1C2(C)C (stereo unspecified),-5%,-1%,4%,-1%,nt
CN1CCN(C2=Nc3ccccc3Sc3ccc(Cl)cc32)CC1,4%,-13%,17%,7%[10 µM],nt
COc1ccc(Cl)cc1N1CCN(CCNC(=O)Nc2ccccc2C)CC1,?,-1%,?,14%,-77*
Cc1cc(NC(=O)c2ccc(S(=O)(=O)N3CCc4ccccc43)cc2)no1,1%,?,-6%,11µM*,16
O=C(Nc1ccc(Nc2ccccc2)cc1)c1ccccc1F,4.6µM*,-10%,?,24%,-97*
Oc1ccc(-c2csc(Nc3ncccn3)n2)c(O)c1,-39%,-13%,1%,0%,-21
CCNC(=S)Nc1cc(OCC)c(NC(=O)c2cccs2)cc1OCC,-4%,?,13%,11µM*,3
CC(=O)Oc1ccc(/C=C2/SC(=S)N(Cc3ccccc3)C2=O)cc1,-36%,0%,3.3µM*,7%,-11
Cc1nccn1CC(=O)N/N=C/c1ccccc1O,?,?,?,4µM*,120
Cc1cc(N2CCN(C)CC2)nc2ccc(NC(=S)N3CCN(c4cccc(Cl)c4)CC3)cc12,9.2µM*,-23%,7.3µM*,-20%,19
C[C@H](NC(=O)c1nc[nH]c1C(=O)N[C@@H](CCCCNC(=O)OC(C)(C)C)C(=O)OC(C)(C)C)C(=O)OC(C)(C)C,-4%,13µM*,7%,?,0
